Source: PubChem (The Scripps Research Institute Molecular Screening Center)
Fam108B inh = Fam108B inhibition, counter-screen for RBBP9 inhibitors; recombinant Fam108B, FP-Rh probe fluorescence polarization; inhibition, % at 9.51 µM; 300,000 compounds, 0.33% hits;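 active = inhibition above the screen mean inhibition plus 3 SD, computed separately per campaign, cut at about 18% in these data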;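 note: inhibitors lower polarization as less probe binds the enzyme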
PME-1 inh = PME-1 (human) inhibition; inhibition, % at 5.9 µM; 320,000 compounds, 0.53% hits; Q9Y570; recombinant PME-1, FP-Rh probe fluorescence polarization;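 active = inhibition above the campaign mean of all compounds plus 3 SD, cut at about 26% in these data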;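 note: competitive labeling of PME-1 active site by serine hydrolase directed probe; inhibitors block probe labeling so polarization falls and inhibition rises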
pPAFAH inh = inhibitors of human plasma PAF acetylhydrolase (pPAFAH) | inhibition, % at 3.39 µM | 330,000 compounds, 1.5% hits | Q13093 | recombinant pPAFAH, FP-rhodamine probe fluorescence polarization | AID 463082;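 active = inhibition above the mean inhibition across the screen plus 3 SD, cut at about 25% in these data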;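 note: inhibitors block binding of the rhodamine activity-based probe so polarization drops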
Target sequence (Q13093 whole entry, looked up): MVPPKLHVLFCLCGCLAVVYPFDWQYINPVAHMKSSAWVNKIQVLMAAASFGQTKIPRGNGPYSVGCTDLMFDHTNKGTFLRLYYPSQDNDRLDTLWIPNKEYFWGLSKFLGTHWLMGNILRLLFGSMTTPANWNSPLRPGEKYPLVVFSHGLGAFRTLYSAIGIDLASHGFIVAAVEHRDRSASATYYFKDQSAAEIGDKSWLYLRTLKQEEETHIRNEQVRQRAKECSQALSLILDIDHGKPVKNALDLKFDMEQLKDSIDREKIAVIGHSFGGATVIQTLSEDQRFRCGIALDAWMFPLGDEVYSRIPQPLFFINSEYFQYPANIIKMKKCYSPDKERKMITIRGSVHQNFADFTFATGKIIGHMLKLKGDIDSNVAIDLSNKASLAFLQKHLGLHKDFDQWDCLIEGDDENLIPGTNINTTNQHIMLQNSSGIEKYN
PAFAH1B3 FP inh = blocks human PAF acetylhydrolase 1B catalytic subunit 3; recombinant PAFAH1B3, FP-rhodamine probe, fluorescence polarization; inhibition, % at 3.39 µM; 340,000 compounds, 0.28% hits;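 active = inhibition above the screen-wide average of all tested compounds plus 3 SD, cut at about 25% in these data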
PAFAH1B2 inh = blocks human PAF acetylhydrolase 1b catalytic subunit 2 | P68402 | recombinant PAFAH1B2, FP-rhodamine activity probe, fluorescence polarization | inhibition, % at 3.39 µM | 340,000 compounds, 1.2% hits | AID 492953;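 active = inhibition above the mean of all tested compounds plus 3 SD, cut at about 24% in these data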
Target sequence (P68402 whole entry, looked up): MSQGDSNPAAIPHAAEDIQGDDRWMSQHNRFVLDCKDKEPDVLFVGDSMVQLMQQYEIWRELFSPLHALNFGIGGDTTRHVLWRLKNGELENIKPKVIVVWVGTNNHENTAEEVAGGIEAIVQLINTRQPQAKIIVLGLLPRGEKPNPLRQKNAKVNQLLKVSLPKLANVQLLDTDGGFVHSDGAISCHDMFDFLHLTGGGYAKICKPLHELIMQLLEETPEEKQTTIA
PAFAH2 FP inh = PAFAH2 (human) inhibition. Q99487. recombinant PAFAH2, FP-rhodamine activity probe, fluorescence polarization. inhibition, % at 3.39 µM. 340,000 compounds, 0.99% hits. AID 492956;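 active = inhibition above the mean over all tested compounds plus 3 SD, cut at about 30% in these data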;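 note: inhibitors block probe labeling of enzyme so polarization drops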
Large screens that a line does not name were inactive. Most compounds without a hit are left out; they make up all but 2.9% or so of the library.

CCCCCCc1cc2cc(S(=O)(=O)c3ccc(F)c(Cl)c3)c(=O)oc2cc1O	pPAFAH inh 33.0
CC(=O)NC(CCCNC(=S)NC1CCCCC1)C(=O)O (stereo not drawn)	none
CC(C)CC(=O)NC(c1ccccc1Cl)c1c(O)ccc2ccccc12 (stereo not drawn)	PME-1 inh 46.9
COc1cc(/C=C/C(=O)O)cc(S(=O)(=O)Nc2ccc3cn[nH]c3c2)c1OC	none (no result: Fam108B inh)
Cc1ccccc1-c1cc2nc(C)c(Cl)c(=O)n2[nH]1	none
Cc1ccc(Nc2nc(-c3ccc(S(=O)(=O)N4CCCC4)cc3)cs2)cc1C	none
Cc1nn(C(=O)c2ccco2)c(C)c1Sc1ccccc1	PAFAH2 FP inh 52
Cc1cc(N/N=C/c2ccccc2O)nc(-c2ccccc2O)n1	Fam108B inh 19.2
Cc1ccccc1S(=O)(=O)N1[C@@H](c2ccc(Br)cc2)C(C(=O)O)=CC[C@H]1c1ccc(Cl)cc1	PAFAH1B2 inh 83.6 (no result: Fam108B inh, PME-1 inh)
Cc1nn(-c2ccccc2)c(C)c1NC(=O)COC(=O)CC(C)c1ccccc1 (stereo not drawn)	pPAFAH inh 27.4
C/[N+]([O-])=C\CC(=O)c1ccc(-c2ccccc2)cc1	none
C=CCN1C(=O)C2C(C(=O)NC3CCCC3)C3(C)C=CC2(O3)C1C(=O)NC1CCCC1 (stereo not drawn)	none
COc1cc2c(cc1OC)[C@@H](NC(=O)C(C)C)[C@H](O)C2	none (no result: Fam108B inh, PME-1 inh)
CCN(CC(=O)Nc1ccccc1OC)C(=O)CCOc1ccc(C(C)(C)C)cc1	PAFAH1B2 inh 29.9
C=CCn1c(SCC(=O)c2ccc(O)c(O)c2)nnc1-c1ccccc1OC	pPAFAH inh 27.1
CCC(Oc1ccccc1)C(=O)NC1CCCCCC1 (stereo not drawn)	none
COc1ccc([C@@H]2CC=C(C(=O)O)[C@H](c3ccc(Br)cc3)N2S(=O)(=O)c2ccc(C)cc2)cc1OC	none (no result: Fam108B inh, PME-1 inh)
O=C1C=CC(=O)c2c(O)c(CO)c(CO)c(O)c21	PAFAH1B3 FP inh 50, PAFAH1B2 inh 25, PAFAH2 FP inh 68 (no result: Fam108B inh, PME-1 inh, pPAFAH inh)
O=C1/C(=C\c2cc(Br)cc(Br)c2O)SC(=S)N1Cc1ccccc1	none
CCC(Sc1nc(-c2cccc(OC)c2)c(C#N)c(=O)[nH]1)C(=O)Nc1nnc(C(C)C)s1 (stereo not drawn)	PAFAH1B2 inh 35.5
O=C1CCCC(=NNC(=O)c2cc3ccccc3cc2O)C1	none (no result: Fam108B inh, PME-1 inh)
Cc1ccc(-n2c(-c3ccc(Cl)cc3)n[nH]c2=S)c(C)c1	PAFAH1B2 inh 29
O=[N+]([O-])c1cccc(/C=N/Nc2nc(NCc3ccccc3)nc(N3CCOCC3)n2)c1O	pPAFAH inh 25
Cc1cc(C)c(OCC(=O)OC(C)C(=O)N2CCc3ccccc32)c(C)c1 (stereo not drawn)	none
CCCCNC(=O)c1onc(CSc2cccc(OCC)c2)c1C(=O)O	none
COC(=O)c1ccc(CSc2nc3scc(-c4cccs4)c3c(=O)[nH]2)o1	pPAFAH inh 28.7
NNC(=O)c1sc2nc(N3CCOCC3)c3c(c2c1N)CCCC3	none (no result: PAFAH1B3 FP inh, PAFAH1B2 inh, PAFAH2 FP inh)
CC1CCc2c(sc(NS(=O)(=O)c3ccccc3)c2C(=O)OC(C)C)C1 (stereo not drawn)	pPAFAH inh 25.2
O=C(NCCCN1CCOCC1)c1cccc(NS(=O)(=O)c2ccc(Br)cc2)c1	PAFAH1B2 inh 24.5 (no result: Fam108B inh)
COC(=O)c1cccc(NC(=O)Cc2coc3cc(OC)ccc23)c1	none
Cc1ccc(S(=O)(=O)CCC(=O)N(C)c2c(N)n(Cc3ccccc3)c(=O)[nH]c2=O)cc1	none
COc1ccc(-c2cc(-c3ccco3)[nH]c(=O)c2C#N)cc1	pPAFAH inh 30
C#Cc1ccc([C@H]2C=C(C(=O)NCc3nc4ccccc4[nH]3)O[C@@H](OCc3ccc(CO)cc3)C2)cc1	none
Cc1cccc(C(=O)O)c1NC(=O)c1ccc(F)cc1	none
NS(=O)(=O)c1cccc(NC(=O)CC23CC4CC(C2)CC(CC(=O)Nc2cccc(S(N)(=O)=O)c2)(C4)C3)c1	PAFAH1B2 inh 36
O=C(COC(=O)C1(c2ccccc2F)CCCC1)N1CCN(C(=O)c2ccco2)CC1	none
c1ccc(C(c2ccccc2)c2noc(CN3CCN(CC4CC4)CC3)n2)cc1	none
Cc1ccc(C(=O)/C=C/c2ccc(-c3ccc(C)cc3)o2)cc1	pPAFAH inh 25.7
COc1ccc([C@@H]2CC=C(C(=O)O)[C@H](c3cccc(Cl)c3)N2S(=O)(=O)c2ccccc2C)cc1	PAFAH1B2 inh 25.9
CCn1c(SCC(=O)N/N=C/C=C\c2ccco2)nc2ccccc21	pPAFAH inh 24.9
CC(=O)Nc1ccc(NC(=O)COC(=O)c2n[nH]c3ccccc23)cc1	none
S=c1[nH]nc(Cc2cccc3ccccc23)o1	none
CCOc1ccc(N2CSC3=C(C#N)C(c4ccco4)CC(=O)N3C2)cc1 (stereo not drawn)	pPAFAH inh 48
CCOc1cccc(=O)c2c(C)n(Cc3ccco3)c(C)c12	pPAFAH inh 33.2
Cn1c(=O)c2c(nc(Oc3ccc4c(c3)OCO4)n2Cc2ccc(Br)cc2)n(C)c1=O	none (no result: PAFAH1B3 FP inh, PAFAH1B2 inh, PAFAH2 FP inh)
C=C(C(=O)O)C1CCC2(C)CCCC(C)(O)C2C1 (stereo not drawn)	PAFAH1B2 inh 29
O=C(N/N=C/c1cc(Cl)cc([N+](=O)[O-])c1O)c1cc(-c2ccccn2)nc2ccccc12	pPAFAH inh 27
COc1cc(NS(=O)(=O)c2ccc(F)cc2)c(OC)cc1NC(C)=O	none
O=[N+]([O-])c1cc(Br)c(O)c(C=Nc2ccc(N3CCOCC3)cc2)c1	pPAFAH inh 34
O=c1[nH]c(SCc2ccc(Cl)cc2)nc2ccccc12	PAFAH1B2 inh 26
Cn1cccc1C(=O)OCC(=O)Nc1ccc2c(c1)CCC2	pPAFAH inh 27.8, PAFAH2 FP inh 62.4
N=C1/C(=C\c2ccc(Br)o2)C(=O)N=C2SC(CC(=O)N3CCOCC3)=NN12	none
CCOc1ccc(N=Nc2c(=O)[nH]n3c(=O)c4c([nH]c23)CCCC4)cc1	PME-1 inh 44.4
COc1ccc(OC)c(C=NNC(=O)c2ccc(NS(=O)(=O)c3cccs3)cc2)c1	none (no result: Fam108B inh, PME-1 inh, PAFAH1B3 FP inh, PAFAH1B2 inh, PAFAH2 FP inh)
O=S(=O)(NCc1ccccn1)c1ccc(Cl)s1	none
Oc1ccc(N=C/C=C/c2cccc(Br)c2)cc1-c1nc2ccccc2s1	pPAFAH inh 37
COC(=O)C1=C(CSc2nc3c(cc2C#N)CN(C)CC3)OC(N)=C(C#N)C1c1ccccc1F (stereo not drawn)	pPAFAH inh 28.4
CCn1c(SCC(N)=O)nc2c(c1=O)C1(CCCC1)Cc1ccccc1-2	PAFAH1B2 inh 31
Cc1ccc(SCC(=O)O/N=C(\N)c2cccnc2)cc1	PAFAH1B2 inh 75.4
